# Screening data: PubChem BioAssay, several laboratories
# UBC13 polyUb – human UBC13 polyubiquitination inhibition; UBC13 polyubiquitin chain formation, TR-FRET; 330,000 tested, 0.47% active; inhibition, % at 20 µM; P61088; AID 485273; in the data active = inhibition above about 45%, passing the limit was not always enough
# Target sequence (P61088 whole entry, looked up): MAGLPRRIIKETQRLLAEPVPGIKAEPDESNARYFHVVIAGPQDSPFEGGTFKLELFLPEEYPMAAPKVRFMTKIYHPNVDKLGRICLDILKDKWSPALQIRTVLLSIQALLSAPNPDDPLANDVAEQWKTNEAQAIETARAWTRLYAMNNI
# NALP1 inh – blocks the NALP1 inflammasome reconstituted in yeast; S. cerevisiae NALP1/ASC/caspase-1 growth, X-gal OD620, 72 h; inhibition, % at 10 µM; 280,000 tested, 0.61% active; AID 2071; in the data active = inhibition mostly above about 24%, no sharp cut-off; inactive = mostly below about 32%
# NR3A LBD binder – modulates the human NR3A ligand-binding domain. Tm shift relative to glycine control, % at 25 µM. NR3A LBD differential scanning fluorimetry, Tm shift; 0% = protein alone, 100% = glycine-bound protein. 340,000 tested, 2.5% active;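 active = melting temperature shift of at least 10% of the positive control shift, at one fixed dose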
# dFosB act – mouse delta FosB homodimer activation. P13346. purified delta FosB, TAMRA-CDK5 oligo fluorescence polarization; percent of positive-control signal above neutral wells. activation, % at 25 µM. 340,000 tested, 0.99% active;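 active = mean activation above about 17%, with every replicate also reaching it, limit read from the data, passing the limit was not always enough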
# Target sequence (P13346 whole entry, looked up): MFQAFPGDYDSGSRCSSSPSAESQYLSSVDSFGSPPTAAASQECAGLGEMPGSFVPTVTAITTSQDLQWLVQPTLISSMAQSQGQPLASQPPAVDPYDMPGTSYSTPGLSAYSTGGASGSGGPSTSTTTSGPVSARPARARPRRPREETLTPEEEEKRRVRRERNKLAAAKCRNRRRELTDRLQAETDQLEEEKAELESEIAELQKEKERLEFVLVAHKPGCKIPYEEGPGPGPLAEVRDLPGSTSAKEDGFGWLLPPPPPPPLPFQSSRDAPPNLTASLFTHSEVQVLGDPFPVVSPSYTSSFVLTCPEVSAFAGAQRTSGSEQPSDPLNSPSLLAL
# Yeast superoxide – lowers age-related superoxide in aged yeast cells. 330,000 tested, 0.18% active. S. cerevisiae aged cells, superoxide DHE fluorescence; stronger effect = lower value. superoxide response (% of plate mean), % at 10 µM;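 active = superoxide response under a set limit, about three screen SD below normal, cut at about 65% in these data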;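 note: yeast aged for seven days with compound at 30 °C before DHE staining; 100% = average MFI of all compound-treated wells on the plate with controls excluded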
# CR mimetic CP – confirmation of caloric restriction mimetics inhibiting yeast age-related superoxide | AID 434994 | superoxide response (% of plate), % at 10 µM | shares compounds with Yeast superoxide | S. cerevisiae aging, superoxide DHE fluorescence; stronger effect = lower value | 850 tested, 1% active;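 active = superoxide signal below 65% of the plate average of sample wells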;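 note: cells aged with compound for 7 days at 30 degrees C before staining; 100% equals mean DHE fluorescence of all compound wells on the plate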
# DHE fluor count – DHE fluorescence interference, counter-screen artifact. AID 435000. fluorescence response, % at 10 µM. S. cerevisiae BY4741, flow cytometry; stronger effect = lower value. 850 tested, under 10 active. shares compounds with Yeast superoxide;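 active = fluorescence response below 15%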;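 note: percent of the mean fluorescence averaged over all compound wells on the plate; lower means stronger quenching of DHE signal or ROS scavenging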
# An asterisk follows results filed as active; nt = not tested or not shown. An excerpt weighted towards active compounds, which were near 4.3% of everything screened.
SMILES,UBC13 polyUb,NALP1 inh,NR3A LBD binder,dFosB act,Yeast superoxide,CR mimetic CP,DHE fluor count
COc1cc(CC(=O)OCC(=O)Nc2ccc(Cl)c(S(=O)(=O)N(C)C)c2)cc(OC)c1OC,10,3,0,-13,79,nt,nt
CCC(C)[C@H](NC(=O)OC(C)(C)C)C(=O)NCC1CCC(C(=O)N[C@@H](Cc2ccccc2)C(=O)O)CC1 (some centres not stated),3,10,-1,-5,112,nt,nt
C[C@@H]1CCC[C@@]2(O[C@H](CCO)C[C@H](O)[C@H]2O)O1,10,nt,-2,-10,115,nt,nt
C/C(CCC12CC3CC(CC(C3)C1)C2)=N\NC(N)=S,11,6,-1,-2,64*,114,104
COc1cccc(Nc2nnc(SCN3C(=O)c4ccccc4C3=O)s2)c1,14,nt,-1,4,114,nt,nt
O=C(/C=C/c1cccc(F)c1)Nc1ccc(S(=O)(=O)Nc2ncccn2)cc1,9,2,-7,-9,103,nt,nt
COc1ccccc1NC(=O)CN1CCN(CC(=O)Nc2cc(C)ccc2OC)CC1,2,8,1,-7,nt,nt,nt
Cc1ccc(N(C(=O)c2csnn2)C(C(=O)NC2CCCCC2)c2ccncc2)c(C)c1 (configuration not stated),3,4,-3,-5,101,nt,nt
CC(C)CC(NC(=O)C1CCC(C)CC1)C(=O)NCCN1CCOCC1 (configuration not stated),5,10,-2,-2,109,nt,nt
Cc1cc(NC(=O)c2ccc([N+](=O)[O-])cc2)no1,-5,1,3,0,101,nt,nt
COc1ccc(C)cc1N(C(=O)c1cccc(F)c1)c1nc2ccccc2s1,0,18,4,-4,48*,97,108
COc1cc(OC)cc(-c2nnc(SCC(=O)N(C(C)C)C(C)C)o2)c1,-3,1,-1,-10,85,102,92
O=C(CC(Cc1ccccc1)C(=O)O)Nc1ccccc1 (configuration not stated),0,21,0,0,50*,94,92
Nc1c(C(=O)NCc2ccccc2)nnn1Cc1ccc(F)cc1,1,21,0,-2,95,nt,nt
COc1ccc(Cc2nnc(NC(=O)Nc3cccc(OC)c3)s2)cc1,2,24,1,4,76,nt,nt
Fc1ccc(/C=N/N2CCN(Cc3ccccc3)CC2)cc1,12,8,1,1,104,nt,nt
CCn1c(SCC(=O)Nc2ccc(C(=O)OC)cc2)nnc1-c1cccs1,-4,-1,0,15,89,105,101
CCCCn1c2ccccc2c2cc(CC(N)=O)ccc21,2,2,-1,5,103,94,91
COc1ccc(OCCNC(=O)c2ccccc2Cl)cc1,-1,18,1,-6,64*,96,93
CCOC(=O)c1c(C)nc2ccc(Cl)cc2c1-c1ccccc1,-1,15,9,-4,62*,95,102
O=C(COc1ccccc1)NCc1nnc(SCC(=O)Nc2nccs2)n1-c1ccccc1,-5,0,-2,-1,97,nt,nt
CC(=O)Nc1cc2c(cc1[N+](=O)[O-])-c1ccccc1C2=NO,nt,nt,0,6,nt,nt,nt
O=C(O)CNC(=O)c1ccc(Oc2c(F)c(F)c(Oc3ccc(C(=O)NCC(=O)O)cc3)c(F)c2F)cc1,3,13,-3,-13,101,nt,nt
O=C(Nc1ccc(F)cc1F)Nc1ccc(F)cc1F,-6,8,-2,5,109,nt,nt
COCCCN1C(=O)c2[nH]nc(-c3cc(C)cc(C)c3O)c2C1c1ccc(O)c(OC)c1 (configuration not stated),15,34,-3,-4,89,nt,nt
SMILES,UBC13 polyUb,NALP1 inh,NR3A LBD binder,dFosB act,Yeast superoxide,CR mimetic CP,DHE fluor count
CC1Oc2ccccc2C=C1/C=N/NC(=O)c1ccccc1 (configuration not stated),7,38,-15,-1,107,nt,nt
C=CCOc1ccc(C(c2c(C)n(C)n(-c3ccccc3)c2=O)c2c(C)n(C)n(-c3ccccc3)c2=O)cc1,-2,-1,-3,-9,112,nt,nt
Cc1ccc(NC(=O)CCC(=O)NNC(=O)COc2ccc([N+](=O)[O-])cc2)cc1C,1,16,-1,13,120,nt,nt
Cc1cc(C)c(NC(=O)Cn2nc(-c3ccccc3)nc2-c2ccccc2)c(C)c1,-2,15,2,2,100,nt,nt
Cc1ccc(N2CCN(C(=O)c3ccccc3F)CC2)c(C)c1,5,32,-2,-2,92,99,103
Cc1nc2ccc(NC(=O)CSc3nnc(C)s3)cc2[nH]1,6,3,-2,-2,88,nt,nt
COc1ccccc1-c1nnc(NC(=O)c2ccc(S(=O)(=O)N3CCCC3)cc2)o1,-14,2,-3,-11,101,116,106
O=C(CN1CCN(c2ccccn2)CC1)Nc1ccccc1Br,6,17,1,6,94,108,99
CN1CCN(C2=Cc3cc(Cl)ccc3Sc3cc(F)ccc32)CC1,24,19,1,-15,60*,94,93
COc1ccc(NC(=O)COc2cccc(-n3cnnn3)c2)cc1Cl,2,nt,-14,9,107,nt,nt
CCCCN(Cc1nc2ccccc2c(=O)[nH]1)C(=O)CN1C(=O)NC2(CCCCC2)C1=O,2,nt,2,-13,117,nt,nt
CCn1c(C)nnc1SCC(=O)Nc1ccc(C(C)=O)cc1,2,15,-3,-6,59*,91,98
COc1ccc(-n2nnnc2SCC(=O)Nc2c(C)n[nH]c2C)cc1,6,nt,2,6,110,nt,nt
Oc1ccc(/C=N/Nc2nccnc2Cl)cc1,0,42,-12,-2,97,nt,nt
c1ccc(N/N=C(\Cc2ncc[nH]2)c2ccccc2)cc1,7,-10,-2,-11,110,nt,nt
O=C(Nc1ccc(Cl)cn1)C1CCN(c2ncnc3c2nc2n3CCCCC2)CC1,10,22,0,-2,84,nt,nt
Cc1ccc(NC(=O)CCC(=O)NNC(=O)COc2ccc([N+](=O)[O-])cc2)c(C)c1,1,8,1,8,119,nt,nt
O=C(/C=C/c1c(F)cccc1Cl)NCc1ccc2c(c1)OCO2,2,10,0,5,100,nt,nt
CCCn1c(=O)c(C(=O)NCc2ccc(OC)c(OC)c2)c(O)c2ccccc21,24,32,3,-19,63*,109,108
CC(=O)c1ccc(NC(=S)NC(=O)/C=C/c2ccc(F)cc2)cc1,-12,20,6,3,49*,102,105
Cc1cccn2c(=O)c3cc(C(=O)NCc4cccnc4)c(=N)n(C(C)C)c3nc12,9,33,-1,-5,98,nt,nt
CCn1c(SCC(=O)N2CCN(S(=O)(=O)c3ccccc3)CC2)nnc1-c1cccs1,-4,12,-1,-8,63*,101,92
Cc1n[nH]c(=S)n(/N=C/c2cccc([N+](=O)[O-])c2)c1=O,12,-12,-2,1,61*,97,95
